Laboratory results taken from PubChem BioAssay (NCATS).
Where “and” joins values, the source holds several entries; their conditions need not be identical. Identical values can stand only once. Inconclusive results are not listed. Values without a mark were called inactive. Calls of active or inactive are those of the source. Calls come from the whole dose curve; as a rule, active = well fitted inhibition curve with a large enough effect; inconclusive = small, poorly fitted or top-dose-only effect; inactive = flat fitted curve, though single readings scatter.

How the values were obtained:
TAB113 = assay: qHTS profiling for inhibitors of Plasmodium falciparum proliferation (AID 504749); note: potency is the fitted concentration of half-maximal effect; conditions: P. falciparum in erythrocytes, SYBR Green DNA, 72 h; series mostly up to 28.7 µM
Outline: (§1)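 P. falciparum-infected erythrocytes (0.3% parasitemia, 2.5% hematocrit) incubated with compound 72 h at 37 C, 5% CO2. Parasite DNA detected by SYBR Green after lysis, overnight at room temperature; normalised to 0.29 uM artemisinin and DMSO.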

TAB165 = assay: as above; conditions: P. falciparum in erythrocytes, SYBR Green DNA, 72 h; series mostly up to 28.7 µM
Outline: as §1

W2 = assay: as above; conditions: P. falciparum in erythrocytes, SYBR Green DNA, 72 h; series mostly up to 28.7 µM
Outline: as §1

CRL-7250 = normal cell line; assay: Cytotoxic Profiling of Annotated Libraries Using Quantitative High-Throughput Screening (AID 1296008); conditions: Five cell lines viability, CellTiter-Glo ATP luminescence, 48-72 h; max response: stronger effect = lower value; note: potency is the fitted concentration of half-maximal effect; for max response: % is set by controls: 0 for no effect and ±100 for the full control effect
Outline: (§2)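 Cells exposed to compounds for 48 or 72 hr at 37 degrees Celsius. Viability read as ATP-coupled luminescence with CellTiter-Glo after 10 min at room temperature.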

HaCat [1] = assay: as above; conditions: Five cell lines viability, CellTiter-Glo ATP luminescence, 48-72 h; max response: stronger effect = lower value
Outline: as §2

NIH3T3 = assay: as above; conditions: Five cell lines viability, CellTiter-Glo ATP luminescence, 48-72 h; max response: stronger effect = lower value
Outline: as §2

KB-3-1 = assay: as above; conditions: Five cell lines viability, CellTiter-Glo ATP luminescence, 48-72 h; max response: stronger effect = lower value
Outline: as §2

HEK293 = assay: as above; conditions: Five cell lines viability, CellTiter-Glo ATP luminescence, 48-72 h; max response: stronger effect = lower value
Outline: as §2

HACAT [2] = assay: qHTS assay to identify novel small-molecules to repurpose for Merkel cell carcinoma treatment (AID 1296009); conditions: MCC and control cell lines, CellTiter-Glo viability, 72 h; at 44.8 µM (top of the series) unless noted
Outline: (§3)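 Cells were treated for 72 hr at 37 degree celsius with compounds in 8- or 11-point dose response. Viability was read by CellTiter-Glo luminescence, normalized to no-cell (cytotoxicity) and DMSO controls.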

HEK293T = assay: as above; conditions: MCC and control cell lines, CellTiter-Glo viability, 72 h; at 44.8 µM (top of the series) unless noted
Outline: as §3
Note: nearly all actives have a fitted effect of over 60% in size.

**Q.** What does the source list for C[N+]1(CC2COC(c3ccccc3)(C3CCCCC3)O2)CCCCC1 (centres undefined)?
**A.** Potency (TAB113): 5.01 µM (active); Potency (TAB165): 5.01 µM (active); Potency (W2): 5.36 µM (active); max response (CRL-7250): -1.29%; max response (HaCat [1]): 3.15%; max response (NIH3T3): -8.34%

**Q.** Which Potency (TAB113) does the source give for CN1CCN(C2=Nc3cc(F)ccc3Cc3ccccc32)CC1 here?
**A.** inactive

**Q.** What about the Potency (W2) of the same compound?
**A.** 7.57 µM (active)

**Q.** And the max response (CRL-7250)?
**A.** -25%

**Q.** What about the max response (HaCat [1]) of the same compound?
**A.** -42.8%

**Q.** What about the max response (KB-3-1) of the same compound?
**A.** 0.909%

**Q.** What about the max response (NIH3T3) of the same compound?
**A.** -19.6%

**Q.** Which max response (HEK293) does the source give for CC(C)[C@@H]1CC[C@@H](C)CC1=O here?
**A.** -11.3%

**Q.** What about the outcome (HaCat [1]) of the same compound?
**A.** inactive

**Q.** What about the max response (KB-3-1) of the same compound?
**A.** -7.81%

**Q.** What about the max response (NIH3T3) of the same compound?
**A.** 4.81%

**Q.** And the outcome (HACAT [2])?
**A.** inactive

**Q.** How did the Potency (TAB113) turn out when CC(=O)Nc1ccc(CC(=O)O)cc1 was run?
**A.** inactive

**Q.** What about the Potency (TAB165) of the same compound?
**A.** inactive

**Q.** What about the Potency (W2) of the same compound?
**A.** inactive

**Q.** What about the max response (HEK293) of the same compound?
**A.** 0.0311%

**Q.** And the outcome (HaCat [1])?
**A.** inactive

**Q.** What about the max response (KB-3-1) of the same compound?
**A.** -17.4%

**Q.** What about the max response (NIH3T3) of the same compound?
**A.** -0.623%

**Q.** And the outcome (HACAT [2])?
**A.** inactive

**Q.** What does the source list for C[C@@H](O)[C@H]1C(=O)N2C(C(=O)O)=C([C@H]3CCCO3)S[C@H]12?
**A.** max response (HEK293): -1.4%; outcome (HaCat [1]): inactive; max response (KB-3-1): 3.93%; outcome (NIH3T3): inactive; outcome (HACAT [2]): inactive

**Q.** Which results are given for CCOC(=O)[C@H](CCc1ccccc1)N[C@@H](C)C(=O)N1[C@H](C(=O)O)C[C@@H]2CCC[C@@H]21?
**A.** max response (HEK293): 1.35%; outcome (HaCat [1]): inactive; max response (KB-3-1): 3.06%; max response (NIH3T3): 0.794%; outcome (HACAT [2]): inactive

**Q.** With C=C[C@H]1CN2CC[C@H]1C[C@H]2[C@H](O)c1ccnc2ccc(OC)cc12 as the compound, how does the max response (HaCat [1]) read?
**A.** -3.94%

**Q.** And the max response (KB-3-1)?
**A.** 4.92% and -14.4% and -25.6%

**Q.** And the max response (NIH3T3)?
**A.** -2.33%

**Q.** How did the Potency (W2) turn out when CN(Cc1ccc(C(C)(C)C)cc1)Cc1cccc2ccccc12 was run?
**A.** 9.53 µM (active)

**Q.** And the max response (NIH3T3)?
**A.** -14%

**Q.** CCOc1cc(OCC)c(C(=O)CCC(=O)O)cc1OCC was tested. Which Potency (TAB113) did it give?
**A.** inactive

**Q.** And the Potency (TAB165)?
**A.** inactive

**Q.** And the Potency (W2)?
**A.** inactive

**Q.** What about the max response (HEK293) of the same compound?
**A.** -0.0497%

**Q.** What about the outcome (HaCat [1]) of the same compound?
**A.** inactive

**Q.** And the outcome (NIH3T3)?
**A.** inactive

**Q.** What about the outcome (HACAT [2]) of the same compound?
**A.** inactive

**Q.** For CCC1Nc2cc(Cl)c(S(N)(=O)=O)cc2S(=O)(=O)N1 (centres undefined), which Potency (TAB113) is on record?
**A.** inactive

**Q.** What about the Potency (TAB165) of the same compound?
**A.** inactive

**Q.** What about the Potency (W2) of the same compound?
**A.** inactive

**Q.** What about the outcome (HEK293) of the same compound?
**A.** inactive

**Q.** And the max response (HaCat [1])?
**A.** 3.1%

**Q.** What about the max response (KB-3-1) of the same compound?
**A.** -3.7%

**Q.** And the max response (NIH3T3)?
**A.** 3.7%

**Q.** And the outcome (HEK293T)?
**A.** inactive

**Q.** With O[C@@H](c1cc(C(F)(F)F)nc2c(C(F)(F)F)cccc12)[C@H]1CCCCN1 as the compound, how does the Potency (TAB113) read?
**A.** 0.01 µM (active)

**Q.** What about the Potency (TAB165) of the same compound?
**A.** 0.0316 µM (active)

**Q.** What about the Potency (HEK293) of the same compound?
**A.** 9.44 µM (active)

**Q.** And the Potency (KB-3-1)?
**A.** 25.9 µM (active)

**Q.** CC(=O)OC[C@H]1O[C@@H](n2ncc(=O)[nH]c2=O)[C@H](OC(C)=O)[C@@H]1OC(C)=O was tested. Which Potency (TAB165) did it give?
**A.** inactive

**Q.** And the Potency (W2)?
**A.** inactive

**Q.** And the Potency (HEK293)?
**A.** 0.944 µM (active)

**Q.** What about the max response (HaCat [1]) of the same compound?
**A.** -1.52%

**Q.** Nc1ccc(S(=O)(=O)Nc2cnc3ccccc3n2)cc1 was tested. Which Potency (TAB113) did it give?
**A.** inactive

**Q.** What about the Potency (TAB165) of the same compound?
**A.** inactive

**Q.** And the Potency (W2)?
**A.** inactive

**Q.** What about the max response (HEK293) of the same compound?
**A.** 1.95%

**Q.** And the max response (HaCat [1])?
**A.** -4.06%

**Q.** What about the max response (KB-3-1) of the same compound?
**A.** -10.8%

**Q.** And the outcome (NIH3T3)?
**A.** inactive

**Q.** CCOC(=O)[C@@](C)(N)Cc1ccc(O)c(O)c1 was tested. Which Potency (HEK293) did it give?
**A.** 18.8 µM (active)

**Q.** What about the outcome (HaCat [1]) of the same compound?
**A.** inactive

**Q.** What about the max response (KB-3-1) of the same compound?
**A.** -9.02%

**Q.** And the outcome (HACAT [2])?
**A.** inactive
